The values below come from PubChem BioAssay AID1671192 (National Center for Advancing Translational Sciences (NCATS), 2021).

Inconclusive results are not listed. Calls of active or inactive are those of the source. The call rests on the fitted dose curve; in most records, active means well fitted curve in the direction sought with a large enough effect; inconclusive means small, poorly fitted or top-dose-only effect, or another doubt; inactive means no such curve, though single readings can be large or run the other way.

Polyunsaturated fatty acid lipoxygenase ALOX15 (Homo sapiens), sequence (P16050 whole entry, looked up): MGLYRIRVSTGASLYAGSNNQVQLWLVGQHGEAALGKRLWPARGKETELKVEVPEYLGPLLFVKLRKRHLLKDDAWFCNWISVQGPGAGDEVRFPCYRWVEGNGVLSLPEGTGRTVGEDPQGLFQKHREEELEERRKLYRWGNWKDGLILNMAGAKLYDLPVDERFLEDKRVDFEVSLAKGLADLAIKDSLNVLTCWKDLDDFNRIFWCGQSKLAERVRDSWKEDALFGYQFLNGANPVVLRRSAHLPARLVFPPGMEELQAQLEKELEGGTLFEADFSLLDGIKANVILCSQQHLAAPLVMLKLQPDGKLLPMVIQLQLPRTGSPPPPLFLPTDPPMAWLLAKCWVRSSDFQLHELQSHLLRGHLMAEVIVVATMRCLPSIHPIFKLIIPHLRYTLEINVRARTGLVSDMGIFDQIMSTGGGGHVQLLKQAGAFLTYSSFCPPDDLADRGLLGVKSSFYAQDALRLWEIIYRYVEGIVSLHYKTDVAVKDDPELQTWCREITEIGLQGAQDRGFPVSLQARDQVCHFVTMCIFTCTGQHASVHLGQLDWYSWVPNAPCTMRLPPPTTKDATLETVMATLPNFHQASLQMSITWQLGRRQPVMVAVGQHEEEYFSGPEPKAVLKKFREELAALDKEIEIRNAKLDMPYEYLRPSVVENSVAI

The experiment has as its target Polyunsaturated fatty acid lipoxygenase ALOX15 (Homo sapiens) (UniProt P16050). Kind of experiment: Counterscreen qHTS for inhibitors of human arachidonate 12S-lipoxygenase (ALOX12): ALOX15 Assay. Conditions: purified ALOX15 enzyme activity; series mostly up to 110 µM. In outline:
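Xylenol orange–ferric complex formation, read as the 573 nm to 405 nm absorbance ratio, tracks product from 50 uM arachidonic acid turned over for 30 min at RT. Enzyme is 40 nM ALOX15, pH 7.5 HEPES buffer, compound-preincubated 15 min.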
Turning to `NC(C(=O)N1CCC2(CC1)CN(C(=O)Cc1cccc(Cl)c1)CCO2)c1ccccc1` (stereo not drawn), the compound was classed as inactive.

With `N#Cc1cccc(CN2CCCC(c3nc4ccc(F)cc4c(=O)[nH]3)C2)c1` (stereo not drawn), the call was inactive. As to `O=C(O)c1cccc(-c2ccc(OC(F)(F)F)cc2)c1`, the result was inactive. The value for `Cc1ccc(CN2CCC3(Cc4ccccc4CNC3=O)C2)cc1` (stereo not drawn) was “inactive”. The result for `Cc1ccc(-c2ccc(CN)cc2)cc1Cl` reads “inactive”; that for `CCOCCNc1ncnc2c1CN(C1CCCNC1)C(=O)CN2C` (stereo not drawn), “inactive”; that for `CN1CC(=O)N(C2CCCNCC2)Cc2c1ncnc2N1CCN(c2ncccn2)CC1` (stereo not drawn), “inactive”. The value for `O=C(c1ccncc1)N1CCC(c2nnc3n2CCNC3)CC1` was “inactive”. Turning to `COc1ccc(NC2CN(C(=O)OC(C)(C)C)C2)cc1`, the compound was called inactive. The value for `CC(=O)NCCC(=O)N1Cc2ccccc2CC2(CCCCN2CC2CCNC2)C1` (stereo not drawn) was “inactive”; that for `CN1CC(=O)N(C2CCCNCC2)Cc2c1ncnc2N1CCC(C#N)CC1` (stereo not drawn) was “inactive”. The value for `FC(F)(F)c1cccc(C2=NOC3(CCN(Cc4ccsc4)C3)C2)c1` (stereo not drawn) was “inactive”; that for `O=C(c1ccccc1F)N1CCc2nc(C3CC3)nc(-c3ccc(Cl)cc3)c2C1` was “inactive”. The result for `NCc1cccc(-c2ccsc2)c1` reads “inactive”. Consider `CN1CC(=O)N(C2CCCNCC2)Cc2c1ncnc2N1CCN(Cc2ccccc2)CC1` (stereo not drawn), for which the result was inactive. The result for `Cc1cc(C(=O)NC2CCCC2)c2c(C3CCNC3)noc2n1` (stereo not drawn) reads “inactive”; that for `O=C(O)CCCC(=O)N1Cc2ccccc2CC2(CCCN2Cc2ccccc2)C1` (stereo not drawn), “inactive”; that for `COc1cccc([S+](=O)([O-])N2CCn3c(nn(-c4cccc(Cl)c4)c3=O)C2)c1`, “inactive”.
